Data reported in the antibiotic and cytotoxicity screens of Wong et al. (2023).
Hit rate of the full screen: of about 39,000 compounds, about 500 (1.3%) were called active. What follows is part of a selection rich in actives, with near analogues and random picks from the rest.

Tested on: S. aureus RN4220
Assay: growth inhibition call (relative growth <= 0.2)
Conditions: 50 µM

Growth inhibition call, inactive:
C[C@@H]1CN([C@@H](C)CO)C(=O)c2cc(C#Cc3ccccc3F)cnc2O[C@H]1CN(C)S(=O)(=O)c1ccccc1F
C[C@@H]1CN([C@H](C)CO)C(=O)c2cc(NS(=O)(=O)c3cn(C)cn3)ccc2O[C@@H](C)CCCCO[C@@H]1CN(C)CC1CC1
C[C@H](CO)N1C[C@H](C)[C@H](CN(C)C(=O)Nc2ccc(C(F)(F)F)cc2)Oc2c(NS(C)(=O)=O)cccc2C1=O
C[C@H](CO)N1C[C@H](C)[C@@H](CN(C)S(=O)(=O)c2cn(C)cn2)Oc2ccc(NC(=O)CCCN(C)C)cc2C1=O
CC1CC2C(C(O)CC3(C)C2CCC3(O)C(=O)COC(=O)CCC(=O)[O-])C2(C)C=CC(=O)C=C12.[Na+] (stereo not given)
CC1(C)[C@@H](OC(=O)CCC(=O)O)CC[C@@]2(C)[C@H]1CC[C@]1(C)[C@H]2C(=O)C=C2[C@@H]3C[C@@](C)(C(=O)O)CC[C@]3(C)CC[C@]21C
COc1c(C)c2c(c(O)c1CC=C(C)CCC(=O)O)C(=O)OC2
CCCCc1oc2ccc(NS(C)(=O)=O)cc2c1C(=O)c1ccc(OCCCN(CCCC)CCCC)cc1.Cl
COc1ccc(OCCN2CCC(C(=O)N[C@@H](c3ccc(F)cc3)c3ccc4ccccc4n3)CC2)cc1
O=C(C[C@@H]1C[C@H]2c3cc(NS(=O)(=O)c4ccc(F)cc4)ccc3O[C@H]2[C@@H](CO)O1)NCc1ccc(Oc2ccccc2)cc1
C[C@H](CO)N1C[C@H](C)[C@H](CN(C)C(=O)CCC(F)(F)F)OCCCC[C@H](C)Oc2ccc(NC(=O)Nc3ccccc3)cc2C1=O
C[C@@H]1CN([C@H](C)CO)C(=O)Cc2cc(NS(=O)(=O)c3ccccc3)ccc2O[C@H]1CN(C)CC1CC1
C[C@@H]1CCCCO[C@@H](CN(C)C(=O)C2CCCCC2)[C@@H](C)CN([C@H](C)CO)C(=O)c2cc(NC(=O)Nc3ccc(C(F)(F)F)cc3)ccc2O1
Cc1noc(C)c1NC(=O)N(C)C[C@@H]1Oc2cc(Br)ccc2S(=O)(=O)N([C@@H](C)CO)C[C@H]1C
C[C@H]1CN([C@@H](C)CO)C(=O)c2cc(C#Cc3ccc(F)cc3)cnc2O[C@@H]1CN(C)CC1CCOCC1
COc1ccc(NC(=O)N(C)C[C@@H]2OCCCC[C@H](C)Oc3ccc(NC(=O)c4ccncc4)cc3C(=O)N([C@H](C)CO)C[C@@H]2C)cc1
Cc1ccc(S(=O)(=O)N(C)C[C@@H]2Oc3ccc(N(C)C)cc3CC(=O)N([C@@H](C)CO)C[C@@H]2C)cc1
COc1ccc(Nc2ccc(-c3ccncc3)s2)cc1Cl
C[C@H]1CCCCO[C@@H](CN(C)C(=O)Nc2ccc3c(c2)OCO3)[C@@H](C)CN([C@@H](C)CO)C(=O)c2cc(NS(=O)(=O)c3ccccc3)ccc2O1
CO/N=C(\C(=O)N[C@@H]1C(=O)N2C(C(=O)O)=C(C[n+]3ccn4ncccc43)CS[C@H]12)c1nsc(N)n1
CC(C)NC(=O)Nc1ccc2c(c1)C(=O)N([C@H](C)CO)C[C@H](C)[C@H](CN(C)Cc1ccc(C(=O)O)cc1)O2
Cc1noc(C)c1S(=O)(=O)Nc1cccc2c1O[C@@H](CN(C)S(=O)(=O)c1ccccc1)[C@@H](C)CN([C@H](C)CO)C2=O
C[C@@H]1CCCCO[C@@H](CN(C)C(=O)C2CCCCC2)[C@H](C)CN([C@@H](C)CO)C(=O)c2cc(NC(=O)Nc3ccc(C(F)(F)F)cc3)ccc2O1
Cc1ccc(S(=O)(=O)N(C)C[C@H]2Oc3c(NC(=O)C4CC4)cccc3C(=O)N([C@@H](C)CO)C[C@@H]2C)cc1
C[C@H](CO)N1C[C@H](C)[C@@H](CN(C)C(=O)Nc2ccc(C(F)(F)F)cc2)Oc2c(NC(=O)Nc3ccccc3)cccc2C1=O
COC(=O)N/N=C/c1c[n+]([O-])c2ccccc2[n+]1[O-]
CO[C@@H]1CN(C)C(=O)c2ccc(NC(=O)C3CC3)cc2OC[C@H](C)N(C(=O)CN2CCOCC2)C[C@H]1C
Cc1noc(C)c1NC(=O)Nc1ccc2c(c1)C(=O)N([C@@H](C)CO)C[C@@H](C)[C@@H](CN(C)C(=O)Nc1ccccc1)OCCCC[C@@H](C)O2
C[C@@H]1CN([C@@H](C)CO)C(=O)Cc2cc(NS(=O)(=O)c3ccccc3)ccc2O[C@@H]1CN(C)Cc1ccc(-c2ccccc2)cc1
CCOc1cc(OCC)cc(C(=O)N[C@@H](Cc2ccc(-n3cc(CCC(=O)NO)nn3)cc2)C(=O)OC)c1
CC(=O)N(C)C1(c2ccccc2)CCN(CCC[C@]2(c3ccc(Cl)c(Cl)c3)CCCN(C(=O)c3ccccc3)C2)CC1
C[C@H](CO)N1C[C@H](C)[C@H](CN(C)S(C)(=O)=O)Oc2cc(C#Cc3ccc(F)cc3)ccc2S1(=O)=O
C[C@@H]1CN([C@H](C)CO)S(=O)(=O)c2ccc(C#Cc3ccccc3)cc2O[C@H]1CN(C)C(=O)CN(C)C
COc1ccc(NC(=O)N(C)C[C@@H]2OCCCC[C@H](C)Oc3ccc(NC(=O)Nc4ccc5c(c4)OCO5)cc3C(=O)N([C@@H](C)CO)C[C@@H]2C)cc1
C[C@@H]1CN([C@@H](C)CO)C(=O)c2cccc(NC(=O)CCCCCC(=O)Nc3ccccc3N)c2O[C@@H]1CN(C)C(=O)Nc1ccc(F)cc1
COc1ccc2c3c([nH]c2c1)[C@@H](CO)N(C[C@]13CN(CC2CCCCC2)C1)C(=O)Nc1cccc(c1)F
CCC(=O)OC1C(OC2C(C)C(OC3CC(C)(OC)C(O)C(C)O3)C(C)C(=O)OC(CC)C(C)(O)C(O)C(C)C(=O)C(C)CC2(C)O)OC(C)CC1N(C)C.CCCCCCCCCCCCOS(=O)(=O)O (stereo not given)
C[C@@H]1CN([C@H](C)CO)C(=O)c2cccc(NC(=O)Nc3cccc4ccccc34)c2O[C@@H]1CN(C)C(=O)Nc1ccc2c(c1)OCO2
CC(C)(C)C(=O)C[n+]1ccc(C(N)=O)cc1
CC1=C(C(=O)O)N2C(=O)[C@@H](NC(=O)[C@@H](N)c3ccc(O)cc3)[C@H]2SC1
C[C@@H]1CN([C@H](C)CO)C(=O)c2cc(NC(=O)NC3CCCCC3)ccc2O[C@@H]1CN(C)Cc1ccc(Cl)c(Cl)c1
COc1ccc(CN(C)C[C@H]2Oc3ccc(NC(=O)Cn4cnnn4)cc3C(=O)N([C@@H](C)CO)C[C@H]2C)cc1
C[C@H](CO)N1C[C@H](C)[C@@H](CN(C)C(=O)Nc2cccc3ccccc23)Oc2ccc(NC(=O)Nc3cccc4ccccc34)cc2CC1=O
CO[C@@H]1CN(C)C(=O)c2ccc(NC(=O)C3CC3)cc2OC[C@@H](C)N(C(=O)Nc2ccc(C(F)(F)F)cc2)C[C@H]1C
C[N+](C)(C)CCCCNC(=O)[C@@H]1C[C@@H]2C(=O)N[C@@H](CCCC[N+](C)(C)C)C(=O)N2[C@@H]1c1cccc(OCCO)c1
C[C@@H]1CCCCO[C@@H](CN(C)Cc2ccc(C(=O)O)cc2)[C@H](C)CN([C@H](C)CO)C(=O)c2cc(NC(=O)Nc3ccc(F)cc3)ccc2O1
O=C(C[C@@H]1CC[C@H]2[C@@H](COC[C@H](O)CN2S(=O)(=O)c2ccccc2)O1)N[C@H]1CCN(Cc2ccccc2)C1
COc1ccc(COC[C@]23N=C4SCc5ccccc5CN4[C@H](c4ccccc4O2)[C@H]3COC(=O)NCCCCCC(=O)NO)cc1
C[C@H]1CN([C@@H](C)CO)C(=O)Cc2cc(NS(C)(=O)=O)ccc2O[C@@H]1CN(C)C(=O)Nc1ccc(C(F)(F)F)cc1
CC(C)NC(=O)Nc1ccc2c(c1)C(=O)N([C@@H](C)CO)C[C@H](C)[C@@H](CN(C)Cc1ccccc1)OCCCC[C@H](C)O2
CO[C@H](CN(C)C(=O)c1ccccc1F)[C@@H](C)CN([C@@H](C)CO)S(=O)(=O)c1ccc(Cl)cc1
O=C(C[C@@H]1CC[C@H]2[C@@H](COC[C@@H](O)CN2C(=O)Nc2ccc(Cl)cc2)O1)NC1Cc2ccccc2C1
C[C@H](CO)N1C[C@H](C)[C@@H](CN(C)Cc2ccc(Cl)c(Cl)c2)Oc2ccc(NC(=O)Nc3cccc4ccccc34)cc2C1=O
CCOC(=O)CSc1nnc2c3sc4nc(N5CCOCC5)c5c(c4c3ncn12)CC(C)(C)OC5
C[C@H](CO)N1C[C@H](C)[C@H](CN(C)Cc2ccc(-c3ccccc3)cc2)Oc2c(NC(=O)C3CC3)cccc2C1=O

Growth inhibition call, active:
COc1cccc2c1C(=O)c1c(O)c3c(c(O)c1C2=O)C[C@@](O)(C(=O)CO)C[C@@H]3O[C@H]1C[C@H](N)[C@@H](O)[C@H](C)O1
O=C1OC(CN2CCOCC2)CN1N=Cc1ccc([N+](=O)[O-])o1 (stereo not given)
CCCc1c(SCCCOc2ccc(C(C)=O)c(OCCCC(=O)O)c2CCC)ccc(C(C)=O)c1O
NC(C(=O)NC1C(=O)N2C(C(=O)O)=C(Cl)CSC12)c1ccccc1 (stereo not given)
C[C@@H]1CN([C@H](C)CO)C(=O)CCCn2nncc2CO[C@H]1CN(C)C(=O)Nc1cccc(C(F)(F)F)c1
COc1ccc2c3c([nH]c2c1)[C@@H](CO)N(Cc1ccc(cc1)Cl)C[C@]13CN(CCc2ccccc2)C1
CCCSc1nc(N[C@@H]2C[C@H]2c2ccc(F)c(F)c2)c2nnn([C@@H]3C[C@H](OCCO)[C@@H](O)[C@H]3O)c2n1
CC1(C)SC2C(NC(=O)COc3ccccc3)C(=O)N2C1C(=O)[O-].[K+] (stereo not given)
COc1c(N2CCNC(C)C2)c(F)cc2c(=O)c(C(=O)O)cn(C3CC3)c12 (stereo not given)
CCC[C@@H]1C[C@@H](C(=O)N[C@H]([C@H]2O[C@H](SC)[C@H](O)[C@@H](O)[C@H]2O)[C@@H](C)Cl)N(C)C1
COc1ccc(C[C@@H](N)C(=O)N[C@@H]2[C@@H](O)[C@@H](n3cnc4c(N(C)C)ncnc43)O[C@@H]2CO)cc1
CCOC(=O)OC(C)OC(=O)C1N2C(=O)C(NC(=O)C(N)c3ccccc3)C2SC1(C)C.Cl (stereo not given)
COC1(NC(=O)Cc2cccs2)C(=O)N2C(C(=O)[O-])=C(COC(N)=O)CSC21.[Na+] (stereo not given)
CC[C@H](C)[C@H](N)C1=N[C@H](C(=O)N[C@@H](CC(C)C)C(=O)N[C@@H]2CCC(=O)[O][Zn][O]C(=O)C[C@H]3NC(=O)[C@H](Cc4c[nH]cn4)NC(=O)[C@@H](Cc4ccccc4)NC(=O)[C@H]([C@@H](C)CC)NC(=O)[C@@H](CCCN)NC(=O)[C@H](CCCCNC(=O)[C@H](CC(N)=O)NC3=O)NC(=O)[C@H]([C@@H](C)CC)NC2=O)CS1
C[C@@H]1CN([C@H](C)CO)C(=O)CCCn2nncc2CO[C@@H]1CN(C)C(=O)Nc1cccc(C(F)(F)F)c1
